# Data published in the supplement of paper PMC11417369.
# ± gives the standard deviation of the averaged measurements. The full ranking holds about 25,000 sequences; the median of “ln(normalized median fluorescence intensity)” is about 7.9, and the highest 2% start at about 11. The sample holds the highest values, similar sequences and a random draw of the others, so the mix is not that of the screen.
# Test system: PfAP2-I AP2 domain 3 (GST-tagged)
# Assay: gcPBM binding intensity (ln(normalized median fluorescence intensity)); higher = stronger DNA binding
# Summary of the method: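 Binding of GST-tagged P. falciparum DNA-binding domains, expressed in E. coli and used at about 25 μg on average, was carried out for 1 h in 1× PBS containing 1% milk, 0.2 mg/ml BSA, 0.5% salmon testes DNA and 0.03% Triton X-100. The target was an Agilent 4 × 180k array of primer-extended double-stranded 36-bp intergenic genomic probes plus negative controls, read with Alexa488 anti-GST antibody at 488 nm. Binding intensity is the highest Masliner-normalised natural-log median intensity across replicate spots of either probe orientation.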
row,Sequence,gcPBM binding intensity (ln)
1,AATTTTCATTTTAGAAGTACACACAAAAAATAAAAT [XGTACX_site4426],8.13 ± 0.22
2,AACTTTTTTATATGCACACATAAACAAGGATATATA [CACACA_site2874],10.1 ± 0.49
3,ATTAAAACACAATATTCACACATGTATATTATATAT [CACACA_site5191],7.72 ± 0.51
4,TTGTTAATAAAAATATTGGAAAGTTTATAAAATTTT [CACACA_negctrl_site1487],7.53 ± 0.52
5,TAGTGATATAATTATGTGCACTTAATACAGGTCGAT,10.9 ± 0.3
6,TGTGCACATAATTAGTGTACATTTTTTATTTAGACA [XGTACX_site317],10.3 ± 0.88
7,TATTATTATTGTTGATGTACATTTAATATAATATAT [XGTACX_site4482],7.7 ± 0.38
8,GAAATAATTTCATATACACACATATACATACATACA [CACACA_site1358],8.44 ± 0.72
9,TTTTATATTTTATGCACACTTATAAGAAATATGTAC [CACACA_site3040],10.5 ± 0.52
10,ATATATATATATAATGCACACATTATAAATTATGTA [CACACA_site5802],11.1 ± 0.26
11,TATCATCTTAATATCGTGCACATTTATAGAACGAAA [GTGCAC_site9992],11 ± 0.12
12,TTTTTTTTTTTTAATGCACACAGTGAACTTTTACTT [CACACA_site3567],11.3 ± 0.36
13,ACTCTCTTATATTAAACACACATATTTATAGGTATA [CACACA_site7302],8.07 ± 0.45
14,ATAATAAAAAAAAATGCACACATATATATATATATA [CACACA_site8766],9.59 ± 0.47
15,TTTCTTTATTAAAATATTTTACATATATAATATACG [TGCATGCA_negctrl_site564],7.92 ± 0.55
16,ATTCAAAAGGTTTAATGTACGTGATGTTTCACAAAT [XGTACX_site784],7.74 ± 0.5
17,CACTAAAAGAAACACACACACACACCCATATATATA [CACACA_site4151],8.44 ± 0.75
18,AATTTTTTATTCTTTGCATGTCATCATATATAATAT [TGCATGCA_site549],8.12 ± 0.69
19,AATAAATATAGGAATACACACAATATAAATGTATTG [CACACA_site3366],7.5 ± 0.62
20,ATTAGTAAATTTATATGTACACATTGTTATTTTATA [XGTACX_site1177],8.13 ± 0.23
21,TTTTTTTTTAAGCAAAGGAAATCAAAATAAAAATAT [CACACA_negctrl_site719],7.92 ± 0.56
22,TATAAATACATACGTACACACAAATATTAAAATATA [CACACA_site5129],7.905 ± 0.007
23,AAAATCTAATATAATGCACACATAAAAAAAAATCAA [CACACA_site9211],10.9 ± 0.59

row,Sequence,gcPBM binding intensity (ln)
1,TGTGCATAAATTTATGCACACATAAAAAAAAAAAAA [CACACA_site8954],11.5 ± 0.93
2,AAAATATAATATAATGCACACATAAACAAAAAAAAA [CACACA_site8161],10.9 ± 0.74
3,TAATTGATTCTTCACCGTACTCACACATATATATAT [XGTACX_site6530],8.99 ± 0.085
4,ACTTTAACCTGAACGGTGCATAAAATTTTGGCATTA,10.9 ± 0.35
5,CTGAAATTAACAAAAGTGCATAAAAATAAAAAATAT [GTGCAC_site9652],10.8 ± 0.38
6,ATTTATTAATCATATACACACATATATTTGTATTTA [CACACA_site1336],7.67 ± 0.49
7,ATATATTTATAATACACATGCAATGATATAATATAT [TGCATGCA_site20],8.43 ± 0.75
8,TGAATCAATTGTTGCTGTACATAAGGTATACAATAA [XGTACX_site5127],7.97 ± 0.52
9,GCCCCCAAATTATGTGTGCACTTTATATTCCTGAGA [GTGCAC_site9474],10.4 ± 0.23
10,TATGTATTAATGAGAACATGCAAAATAATAAACAAT [TGCATGCA_site362],8.45 ± 0.59
11,TTAAATATATGTAATACGCACACTTAATATTTTGAG [CACACA_site4170],8.18 ± 0.35
12,ATATAAATATAGTGTGCACACACATAATATATATAT [CACACA_site8713],9.49 ± 0.11
13,TTATTTTTGTTTTGAAGTACAAAAAAATATATTCTT [XGTACX_site6416],7.63 ± 0.34
14,ATATTTATAAATTGCACACAAATAATAACATTATAT [CACACA_site5322],8.68 ± 0.13
15,ATATTTCTGTCAAGCACACATAATATTAAAATATGT [CACACA_site4330],7.91 ± 0.49
16,AAATAAATTTGACCAGTGCAATAACTTTGTATACCT [GTGCAC_site9446],11.2 ± 0.64
17,TTATAAAAAATTTTAGTGCATATATGATTTATATAT [GTGCAC_site9831],10.1 ± 0.33
18,GTAGGCATTAAAAAATGTACAAAATATTATGAATTG [XGTACX_site1615],7.65 ± 0.55
19,TTATAAAAAAAAAAAAAAAAGAAAATGAATTCACGA [CACACA_negctrl_site1248],8.19 ± 0.3
20,TATATTAACAAAATGGTGCAATAATTTCTATATTAT [GTGCAC_site9857],11.3 ± 0.61
21,CATTTTATAAAAAGCACACATATAGTTATATGCACA [CACACA_site3691],10.7 ± 0.91
22,AAAAAAAAAAAACACACACACACACCCAAATATATA [CACACA_site150],7.91 ± 0.2
23,GATATAGATATTAATTGTACATATTATTTATTGTTA [XGTACX_site846],7.62 ± 0.36
